Source: PubChem BioAssay
Activity calls are given as the source filed them. Unless noted, how the calls were made is not given here.

Experiments:
[1] = compounds binding Alexa647 anti-His antibody – biochemical, small-molecule microarray, 635 nm fluorescence, artefact control for SMM control protein annotation, primary screen (AID 1128); conditions: higher = more signal;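 further: score merges feature fluorescence with signal-to-noise for each printed compound spot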
[2] = test system: Human papillomavirus type 1a E7 protein (residues 1-88); experiment: HPV1a E7 small-molecule binders, primary screen, biochemical, small-molecule microarray, residues 1-88, 635 nm (AID 1129); conditions: small-molecule microarray binding, fluorescence 635 nm; higher = more signal
[3] = target: Focal adhesion kinase 1 (Homo sapiens) (UniProt Q05397); experiment: PTK2 protein binding on printed compound slides – biochemical, small-molecule microarray, 635/667 nm fluorescence, BSA, DTT, primary screen (AID 1130); conditions: 635 nm fluorescence, higher = more signal;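 further: composite of spot emission at 667 nm and signal to noise over triplicate slides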
Focal adhesion kinase 1 (Homo sapiens), sequence (Q05397 whole entry, looked up): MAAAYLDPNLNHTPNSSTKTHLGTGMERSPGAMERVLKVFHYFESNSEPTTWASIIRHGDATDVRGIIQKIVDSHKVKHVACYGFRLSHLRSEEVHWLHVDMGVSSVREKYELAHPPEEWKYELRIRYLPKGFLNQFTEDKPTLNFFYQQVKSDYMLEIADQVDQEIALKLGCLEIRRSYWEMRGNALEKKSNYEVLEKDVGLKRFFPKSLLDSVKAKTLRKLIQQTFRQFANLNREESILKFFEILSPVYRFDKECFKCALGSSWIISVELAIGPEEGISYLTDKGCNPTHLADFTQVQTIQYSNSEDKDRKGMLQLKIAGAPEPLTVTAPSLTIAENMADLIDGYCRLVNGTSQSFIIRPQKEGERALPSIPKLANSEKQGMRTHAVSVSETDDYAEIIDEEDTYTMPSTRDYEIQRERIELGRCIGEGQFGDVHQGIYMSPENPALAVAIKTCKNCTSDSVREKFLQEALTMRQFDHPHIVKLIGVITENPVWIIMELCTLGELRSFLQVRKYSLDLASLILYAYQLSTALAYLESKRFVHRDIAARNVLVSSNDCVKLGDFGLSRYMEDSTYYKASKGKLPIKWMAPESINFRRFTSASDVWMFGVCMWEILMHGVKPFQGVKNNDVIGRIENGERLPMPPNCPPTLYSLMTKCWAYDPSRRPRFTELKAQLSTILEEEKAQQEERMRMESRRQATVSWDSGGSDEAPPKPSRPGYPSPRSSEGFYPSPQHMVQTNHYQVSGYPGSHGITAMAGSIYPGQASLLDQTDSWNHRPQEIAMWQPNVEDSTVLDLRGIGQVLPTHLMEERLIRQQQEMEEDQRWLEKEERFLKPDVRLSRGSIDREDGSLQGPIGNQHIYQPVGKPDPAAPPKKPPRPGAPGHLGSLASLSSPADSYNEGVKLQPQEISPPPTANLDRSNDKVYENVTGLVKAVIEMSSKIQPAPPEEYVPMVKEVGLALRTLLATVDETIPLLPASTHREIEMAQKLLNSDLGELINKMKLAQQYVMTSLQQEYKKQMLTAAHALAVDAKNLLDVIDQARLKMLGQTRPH

[4] = test system: Fibrinogen (Alexa647-labelled); experiment: Alexa647-fibrinogen binding to printed small molecules – biochemical, small-molecule microarray, 635/667 nm fluorescence, artefact control for SMM control-protein annotation, profiling panel (AID 1131); conditions: fibrinogen-A647 binding fluorescence, higher = more signal;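 further: z-score merges 667 nm fluorescence with per-spot signal-to-noise over triplicate slides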
[5] = target: Follistatin (Homo sapiens) (UniProt P19883); experiment: FST protein binding to printed compounds – biochemical, small-molecule microarray, 635/667 nm fluorescence, primary screen (AID 1132); conditions: 635 nm fluorescence, higher = more signal
Follistatin (Homo sapiens), sequence (P19883 whole entry, looked up): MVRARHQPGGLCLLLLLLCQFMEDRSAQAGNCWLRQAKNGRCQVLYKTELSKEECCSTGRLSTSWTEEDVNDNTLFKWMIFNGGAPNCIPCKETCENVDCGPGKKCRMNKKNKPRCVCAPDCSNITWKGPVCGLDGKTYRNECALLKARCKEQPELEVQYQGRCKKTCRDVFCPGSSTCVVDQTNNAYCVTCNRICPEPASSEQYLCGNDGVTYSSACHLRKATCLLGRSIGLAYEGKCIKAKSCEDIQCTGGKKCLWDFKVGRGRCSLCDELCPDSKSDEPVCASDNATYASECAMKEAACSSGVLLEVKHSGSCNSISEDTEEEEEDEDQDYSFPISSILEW

[6] = target: Fibroblast growth factor 2 (Homo sapiens) (UniProt P09038); experiment: basic fibroblast growth factor binding to printed compounds – biochemical, small-molecule microarray, 635/667 nm fluorescence, primary screen (AID 1133); conditions: FGF2, fluorescence 635/667, higher = more signal
Fibroblast growth factor 2 (Homo sapiens), sequence (P09038 whole entry, looked up): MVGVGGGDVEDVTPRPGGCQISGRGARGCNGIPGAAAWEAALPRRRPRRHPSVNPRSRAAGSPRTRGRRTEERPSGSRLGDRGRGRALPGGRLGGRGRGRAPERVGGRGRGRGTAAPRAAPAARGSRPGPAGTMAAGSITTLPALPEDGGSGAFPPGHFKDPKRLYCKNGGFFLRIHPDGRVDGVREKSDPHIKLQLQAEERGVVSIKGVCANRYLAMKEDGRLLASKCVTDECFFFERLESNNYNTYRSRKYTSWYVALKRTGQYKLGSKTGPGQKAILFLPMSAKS

[7] = JC-1 mitochondrial potential readout, lung cancer cells – cell-based, A549, JC-1 fluorescence, basal, 24 h, 100 nL, profiling panel (AID 1138); conditions: higher = more signal;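 further: A549 lung adenocarcinoma cells under basal conditions with no added stimulus; test concentration not given here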
Lefty1 = Lefty1 protein binding to printed compounds – biochemical, small-molecule microarray, 635/667 nm fluorescence, primary screen (AID 1139); conditions: fluorescence 635/667, higher = more signal
[8] = test system: wheat germ agglutinin (Triticum aestivum), Alexa647-labelled; experiment: Alexa647-WGA lectin binding to printed small molecules – biochemical, small-molecule microarray, 635/667 nm fluorescence, artefact control for SMM control-protein annotation, profiling panel (AID 1140); conditions: WGA-A647 binding, 635 nm fluorescence, higher = more signal;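 further: score merges 667 nm feature emission with signal to noise over triplicate slides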
[9] = target: Luciferin 4-monooxygenase (Photinus pyralis) (UniProt P08659); experiment: inhibition of purified Photinus pyralis luciferase – biochemical, luminescence, purified enzyme, 2006 set, primary screen (AID 1141); conditions: purified firefly luciferase, SteadyGlo luminescence, 30 min; higher = more signal, called active from +8 up or from −8 down;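 further: cell-free assay with purified firefly luciferase at 100 ng per well in PBS; test concentration not given here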
Luciferin 4-monooxygenase (Photinus pyralis), sequence (P08659 whole entry, looked up): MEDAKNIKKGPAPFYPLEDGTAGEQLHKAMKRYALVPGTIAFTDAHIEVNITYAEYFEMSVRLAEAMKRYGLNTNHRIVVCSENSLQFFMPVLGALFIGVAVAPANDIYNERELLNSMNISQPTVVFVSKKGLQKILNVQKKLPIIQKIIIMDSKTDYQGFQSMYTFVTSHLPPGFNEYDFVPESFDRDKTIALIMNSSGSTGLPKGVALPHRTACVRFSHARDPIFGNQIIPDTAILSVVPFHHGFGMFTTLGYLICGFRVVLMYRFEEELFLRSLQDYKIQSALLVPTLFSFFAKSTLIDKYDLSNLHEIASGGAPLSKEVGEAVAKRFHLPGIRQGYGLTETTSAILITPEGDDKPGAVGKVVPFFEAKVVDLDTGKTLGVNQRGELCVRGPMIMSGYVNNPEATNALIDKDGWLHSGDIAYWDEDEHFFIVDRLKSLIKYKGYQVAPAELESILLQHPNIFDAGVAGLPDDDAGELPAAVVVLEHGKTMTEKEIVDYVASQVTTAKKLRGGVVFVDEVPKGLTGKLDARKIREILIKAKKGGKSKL

[10] = test system: Wnt5a (protein binding on small-molecule microarray); experiment: small molecules binding Wnt5a protein – biophysical, small-molecule microarray, 635/667 nm fluorescence, primary screen (AID 1142); conditions: 635 nm fluorescence, higher = more signal;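 further: fluorescence read at 667 nm with signal to noise per printed feature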
[11] = ATP-based viability of Huh7 replicon cells – cell-based, CellTiter-Glo luminescence, basal, 48 h, cytotoxicity control for HCV replication inhibitor project, primary screen (AID 1143); conditions: higher = more signal, called active from +8 up or from −8 down;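 further: Huh7 hepatoma cells carrying a hepatitis C replication reporter with no stimulus; test concentration not given here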
[12] = Pseudomonas biofilm growth suppression – PAO1 strain, BacTiter-Glo luminescence, LB-PBS, primary screen (AID 1144); conditions: P. aeruginosa PAO1 biofilm, 12 h, higher = more signal
[13] = basal CRE-LacZ reporter activity in PC12 – cell-based, unstimulated, primary screen (AID 1145); conditions: no forskolin, luminescence, 4.5 h, higher = more signal, called active from +8 up or from −8 down
[14] = forskolin-driven CRE-LacZ activity in PC12 – cell-based, CRE-LacZ reporter, forskolin-stimulated, primary screen (AID 1146); conditions: luminescence, 4.5 h, higher = more signal, called active from +8 up or from −8 down;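 further: PC12 cells with 6xCRE LacZ reporter stimulated by forskolin 10 µM; beta-galactosidase reporter signal reflecting CREB driven transcription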
[15] = target: Streptavidin (Streptomyces avidinii) (UniProt P22629); experiment: compounds binding control protein streptavidin – biophysical, small-molecule microarray, 635/667 nm fluorescence, artefact control for SMM compound annotation, primary screen (AID 1147); conditions: higher = more signal;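 further: signal reflects streptavidin binding to arrayed compounds as a control protein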
Streptavidin (Streptomyces avidinii), sequence (P22629 whole entry, looked up): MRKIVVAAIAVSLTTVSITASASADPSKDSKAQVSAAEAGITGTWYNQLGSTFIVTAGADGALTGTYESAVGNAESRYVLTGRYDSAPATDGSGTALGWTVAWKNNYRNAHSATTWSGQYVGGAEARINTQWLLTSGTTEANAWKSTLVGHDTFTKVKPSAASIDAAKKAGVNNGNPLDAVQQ

[16] = probe aInhba binding on compound microarray – biochemical, small-molecule microarray, 635/667 nm fluorescence, primary screen (AID 1148); conditions: higher = more signal;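 further: score merges 667nm spot fluorescence with signal-to-noise for antibody binding to printed compounds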
Torsin-1A (Homo sapiens) [17] = target: Torsin-1A (Homo sapiens) (UniProt O14656); experiment: TOR1A wild-type binding on microarray – cell lysate, small-molecule microarray, lysate, 635/667 nm, primary screen (AID 1149); conditions: COS7 hTOR1A-WT lysate, 635 nm fluorescence, higher = more signal
Torsin-1A (Homo sapiens), sequence (O14656 whole entry, looked up): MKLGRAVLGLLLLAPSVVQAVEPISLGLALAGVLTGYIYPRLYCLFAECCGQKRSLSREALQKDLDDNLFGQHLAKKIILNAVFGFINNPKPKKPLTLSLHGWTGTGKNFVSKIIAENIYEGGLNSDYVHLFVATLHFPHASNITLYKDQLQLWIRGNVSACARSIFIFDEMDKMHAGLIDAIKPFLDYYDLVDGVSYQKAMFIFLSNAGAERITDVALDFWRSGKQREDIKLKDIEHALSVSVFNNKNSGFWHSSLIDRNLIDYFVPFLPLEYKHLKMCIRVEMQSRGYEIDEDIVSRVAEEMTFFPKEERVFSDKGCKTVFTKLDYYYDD

Torsin-1A (Homo sapiens) [18] = target: Torsin-1A (Homo sapiens) (UniProt O14656); experiment: torsin A mutant lysate binding on microarrays – cell lysate, small-molecule microarray, COS7 lysate, 635/667 nm fluorescence, primary screen (AID 1150); conditions: COS7 hTOR1A mutant lysate, 635 nm fluorescence, higher = more signal;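 further: score pools 667 nm emission and signal to noise measuring lysate protein binding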
[19] = test system: Sonic hedgehog protein (Shh); experiment: Sonic hedgehog microarray binding compounds – biochemical, small-molecule microarray, 635/667 nm fluorescence, primary screen (AID 1151); conditions: 635 nm fluorescence, higher = more signal;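 further: Shh protein binding to compounds spotted on small-molecule microarray slides; score combines spot fluorescence intensity with signal-to-noise across triplicate slides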

SMILES	composite z-score [1]	composite z-score [2]	composite z-score [3]	composite z-score [4]	composite z-score [5]	composite z-score [6]	z-score [7]	composite z-score (Lefty1)	composite z-score [8]	z-score [9]	composite z-score [10]	z-score [11]	z-score [12]	z-score [13]	z-score [14]	composite z-score [15]	composite z-score [16]	composite z-score (Torsin-1A (Homo sapiens) [17])	composite z-score (Torsin-1A (Homo sapiens) [18])	composite z-score [19]
O=C1[C@H]2[C@H]3[C@H](O)[C@H](O)CC(=NOC[C@@H](O)COCc4ccco4)[C@@H]3CC[C@H]2C(=O)N1c1cccc(Oc2ccccc2)c1	-1.01	-0.964	-0.535	-0.535	0.942	0.285	-0.268	0.0743	0.196	0.921 (inactive)	-0.403	-0.578 (inactive)	0.626 (inactive)	-1.02 (inactive)	-0.009 (inactive)	0.707	-0.0986	0.419	0.94	0.537
CC(C)=CCCC(C)=CCON=C1C[C@@H](O)[C@@H](O)[C@@H]2[C@@H]3C(=O)N(c4cccc(Oc5ccccc5)c4)C(=O)[C@@H]3CC[C@H]12	0.364	1.03	0.132	0.693	0.559	0.252	-0.137	0.719	0.197	0.664 (inactive)	-0.022	-1.47 (inactive)	1.73 (inactive)	-0.205 (inactive)	-0.158 (inactive)	-0.11	-0.128	0.575	0.704	1.51
O=C1C=C[C@@H](O)[C@@H]2[C@@H]3C(=O)N(Cc4ccccc4)C(=O)[C@@H]3CC[C@@H]12	0.0502	0.673	0.168	0.394	0.415	0.484	0.831	0.314	0.228	-0.505 (inactive)	-0.0088	-0.122 (inactive)	-0.158 (inactive)	-0.566 (inactive)	-0.768 (inactive)	0.222	-0.128	0.418	0.376	0.632
COc1ccc(OC[C@H]2CN3[C@@H](CC[C@@H](C)[C@@H]3c3ccc(Br)cc3)C(=O)O2)cc1	0.0994	-0.023	-0.305	-0.0163	0.385	0.042	-0.124	0.664	-0.108	-1.55 (inactive)	-0.144	-0.202 (inactive)	-0.225 (inactive)	2.62 (inactive)	-0.165 (inactive)	0.169	-0.2	0.357	0.28	0.583
CC(CCC(=O)OC[C@H]1O[C@H](C#Cc2ccccc2)C=C[C@@H]1Oc1ccc(C)cc1)=NOC(C)CN1CCCCc2nc(C)c(C)cc21 (stereo not given in full)	-0.578	0.203	0.603	-0.626	-0.463	-0.426	0.856	-0.034	0.222	1.08 (inactive)	-0.271	-1.13 (inactive)	0.455 (inactive)	-0.561 (inactive)	1.1 (inactive)	-0.0512	-0.246	-0.453	-0.269	0.517
CC(CCN1CCCc2nc(C)c(C)cc21)=NOC[C@@H](C)[C@H](OCc1ccccc1)C(C)C	2.52	-0.703	-0.0748	-0.9	-0.516	-0.165	1.37	0.241	-0.606	-1.14 (inactive)	-0.257	-1.01 (inactive)	-0.47 (inactive)	-1.14 (inactive)	-0.186 (inactive)	-0.983	-0.101	-0.469	-0.931	0.0185
COC(=O)[C@H](C)NC(=O)CCC1CC(OC(=O)NCc2cccc3ccccc23)CC2(CCCC(COC(=O)NCCC(C)C)O2)O1 (stereo not given in full)	0.164	1.18	0.287	-1.15	0.295	0.803	0.95	0.36	0.268	0.652 (inactive)	0.0905	-0.842 (inactive)	-0.386 (inactive)	-0.522 (inactive)	-0.135 (inactive)	-0.224	-0.0695	0.181	0.205	0.683
COC(=O)[C@@H]1CC[C@H](C)[C@@H](c2ccc(C)cc2)N1C(=O)c1ccc(C=NOC[C@H]2O[C@H](c3ccccc3)C=C[C@@H]2Oc2ccc(OC)cc2)cc1	-0.585	-0.274	-0.0204	-0.324	0.222	0.174	-0.351	0.244	0.172	1.18 (inactive)	-0.134	-0.814 (inactive)	0.605 (inactive)	0.253 (inactive)	0.718 (inactive)	-0.216	0.0018	-0.671	-0.329	0.415
O=C1[C@H]2[C@H]3[C@H](O)[C@H](O)CC(=NOCc4ccccc4)[C@@H]3CC[C@H]2C(=O)N1c1cccc(Oc2ccccc2)c1	0.695	0.452	0.0881	0.96	0.248	0.184	0.578	0.687	0.315	0.245 (inactive)	-0.0001	-0.558 (inactive)	1.31 (inactive)	-0.658 (inactive)	0.0169 (inactive)	0.0831	-0.024	0.186	0.0495	1.03
CC(=O)OC[C@H]1O[C@H](CCON=C(C)CCN2CCCc3nc(C)c(C)cc32)C=C[C@@H]1OC(C)=O	1.22	1.14	0.835	0.441	1.15	0.664	-0.349	0.997	0.0722	0.591 (inactive)	0.166	0.271 (inactive)	-0.181 (inactive)	0.322 (inactive)	0.469 (inactive)	0.426	0.0973	0.946	1.17	1
